Among all 5,500 compounds or so, about 2,000 (36%) were called active. Roughly 18% stayed inconclusive and do not appear here. No stated cut-off is given here; in the data, active means normalized growth mostly below about 0.91 (no sharp cut-off); inconclusive means no clear call, values can overlap the other calls; inactive means mostly above about 0.92. Some of the results follow.
Assay: chemical genetic growth profiling, strain panel (AID 1159580);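 further: tested at 20 µM; growth read once vehicle control cultures reached saturation at 30 °C; 1 = growth at the plate median or of vehicle wells; lower values mean less growth of the strain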
Conditions: growth OD

Measured: normalized growth

O=C(Oc1cc(O)cc2c1C[C@@H](OC(=O)c1cc(O)c(O)c(O)c1)[C@@H](c1cc(O)c(O)c(O)c1)O2)c1cc(O)c(O)c(O)c1
active: S. cerevisiae deletion strains, locus YJR043C, strain POL32, hits give low values 0.13 | S. cerevisiae deletion strains, locus YKR001C, strain vps1, hits give low values 0.599 | S. cerevisiae deletion strains, locus YLR039C, strain RIC1, hits give low values 0.233 | S. cerevisiae deletion strains, locus YLR058C, strain SHM2, hits give low values 0.141 | S. cerevisiae deletion strains, locus YLR268W, strain sec22, hits give low values 0.414 | S. cerevisiae deletion strains, locus YLR330W, strain CHS5, hits give low values 0.613 | S. cerevisiae deletion strains, locus YLR342W, strain FKS1 (second series), hits give low values 0.198 | S. cerevisiae deletion strains, locus YLR371W, strain rom2, hits give low values 0.602 | S. cerevisiae deletion strains, locus YLR418C, strain cdc73, hits give low values 0.341 | S. cerevisiae deletion strains, locus YML016C, strain PPZ1, hits give low values 0.083 | S. cerevisiae deletion strains, locus YML032C, strain rad52, hits give low values 0.857 | S. cerevisiae deletion strains, locus YML124C, strain tub3, hits give low values 0.824 | S. cerevisiae deletion strains, locus YMR223W, strain ubp8, hits give low values 0.666 | S. cerevisiae deletion strains, locus YMR307W, strain GAS1, hits give low values 0.448 | S. cerevisiae deletion strains, locus YNL067W, strain RPL9B, hits give low values 0.366 | S. cerevisiae deletion strains, locus YNL233W, strain BNI4, hits give low values 0.455 | S. cerevisiae deletion strains, locus YNR052C, strain pop2, hits give low values 0.436 | S. cerevisiae deletion strains, locus YOL147C, strain pex11, hits give low values 0.779 | S. cerevisiae deletion strains, locus YOR061W, strain CKA2, hits give low values 0.218 | S. cerevisiae deletion strains, locus YOR069W, strain VPS5, hits give low values 0.182 | S. cerevisiae deletion strains, locus YOR136W, strain idh2, hits give low values 0.795 | S. cerevisiae deletion strains, locus YOR144C, strain elg1, hits give low values 0.814 | S. cerevisiae deletion strains, locus YOR184W, strain ser1, hits give low values 0.445 | S. cerevisiae deletion strains, locus YPL055C, strain LGE1, hits give low values 0.139 | S. cerevisiae deletion strains, locus YPR163C, strain tif3, hits give low values 0.87 | S. cerevisiae deletion strains, locus YPR167C, strain met16, hits give low values 0.847 | S. cerevisiae deletion strains, strain wtn01, hits give low values 0.433 | S. cerevisiae strains, strain wild type, hits give low values 0.0757
inactive: S. cerevisiae deletion strains, locus YJL187C, strain SWE1, hits give low values 1.02 | S. cerevisiae deletion strains, locus YJR066W, strain TOR1, hits give low values 0.949 | S. cerevisiae deletion strains, locus YKL009W, strain mrt4, hits give low values 1.02 | S. cerevisiae deletion strains, locus YKL068W, hits give low values 0.985 | S. cerevisiae deletion strains, locus YKL085W, strain MDH1 (second series), hits give low values 1.03 | S. cerevisiae deletion strains, locus YKL085W, strain MDH1, hits give low values 1.03 | S. cerevisiae deletion strains, locus YKL160W, strain elf1, hits give low values 1.01 | S. cerevisiae deletion strains, locus YKR026C, strain gcn3, hits give low values 0.984 | S. cerevisiae deletion strains, locus YKR091W, strain srl3, hits give low values 1.01 | S. cerevisiae deletion strains, locus YLL001W, strain dnm1, hits give low values 1.01 | S. cerevisiae deletion strains, locus YLL026W, hits give low values 1.01 | S. cerevisiae deletion strains, locus YLL041C, strain sdh2, hits give low values 1.01 | S. cerevisiae deletion strains, locus YLR027C, strain aat2, hits give low values 0.996 | S. cerevisiae deletion strains, locus YLR102C, strain apc9, hits give low values 0.948 | S. cerevisiae deletion strains, locus YLR113W, strain HOG1, hits give low values 1.06 | S. cerevisiae deletion strains, locus YLR221C, strain rsa3, hits give low values 1.03 | S. cerevisiae deletion strains, locus YLR258W, strain gsy2, hits give low values 1.01 | S. cerevisiae deletion strains, locus YLR262C, strain YPT6 (second series), hits give low values 1.01 | S. cerevisiae deletion strains, locus YLR320W, strain mms22, hits give low values 1.04 | S. cerevisiae deletion strains, locus YLR342W, strain FKS1, hits give low values 1.04 | S. cerevisiae deletion strains, locus YLR357W, strain rsc2, hits give low values 1.01 | S. cerevisiae deletion strains, locus YLR370C, strain arc18, hits give low values 1.01 | S. cerevisiae deletion strains, locus YLR384C, strain iki3, hits give low values 0.998 | S. cerevisiae deletion strains, locus YML120C, strain ndi1, hits give low values 1.01 | S. cerevisiae deletion strains, locus YMR078C, strain ctf18, hits give low values 0.938 | S. cerevisiae deletion strains, locus YMR125W, strain sto1, hits give low values 0.985 | S. cerevisiae deletion strains, locus YMR129W, hits give low values 1.01 | S. cerevisiae deletion strains, locus YMR205C, strain PFK2, hits give low values 1.02 | S. cerevisiae deletion strains, locus YMR231W, strain pep5, hits give low values 0.981 | S. cerevisiae deletion strains, locus YNL071W, strain lat1, hits give low values 1.02 | S. cerevisiae deletion strains, locus YNL183C, strain NPR1, hits give low values 0.943 | S. cerevisiae deletion strains, locus YNL209W, strain ssb2, hits give low values 0.991 | S. cerevisiae deletion strains, locus YNL248C, strain rpa49, hits give low values 1.03 | S. cerevisiae deletion strains, locus YNL250W, strain rad50, hits give low values 0.953 | S. cerevisiae deletion strains, locus YNL271C, strain bni1, hits give low values 0.941 | S. cerevisiae deletion strains, locus YNL298W, strain CLA4, hits give low values 0.948 | S. cerevisiae deletion strains, locus YNL307C, strain MCK1, hits give low values 0.915 | S. cerevisiae deletion strains, locus YNL322C, strain KRE1 (second series), hits give low values 1.01 | S. cerevisiae deletion strains, locus YNR049C, strain mso1, hits give low values 1.03 | S. cerevisiae deletion strains, locus YOL012C, strain htz1 0.207 | S. cerevisiae deletion strains, locus YOR001W, strain rrp6, hits give low values 1.02 | S. cerevisiae deletion strains, locus YOR070C, strain gyp1, hits give low values 1 | S. cerevisiae deletion strains, locus YOR080W, strain dia2, hits give low values 1.02 | S. cerevisiae deletion strains, locus YOR083W, strain WHI5, hits give low values 0.999 | S. cerevisiae deletion strains, locus YOR106W, strain vam3, hits give low values 0.989 | S. cerevisiae deletion strains, locus YOR231W, strain MKK1, hits give low values 1.02 | S. cerevisiae deletion strains, locus YOR265W, strain rbl2, hits give low values 1.02 | S. cerevisiae deletion strains, locus YOR270C, strain vph1, hits give low values 1.06 | S. cerevisiae deletion strains, locus YOR290C, strain snf2, hits give low values 0.988 | S. cerevisiae deletion strains, locus YOR316C, strain cot1, hits give low values 0.947 | S. cerevisiae deletion strains, locus YPL051W, strain arl3, hits give low values 1 | S. cerevisiae deletion strains, locus YPL078C, strain atp4, hits give low values 0.983 | S. cerevisiae deletion strains, locus YPL106C, strain sse1, hits give low values 1.01 | S. cerevisiae deletion strains, locus YPL240C, strain hsp82, hits give low values 1.01 | S. cerevisiae deletion strains, locus YPL256C, strain CLN2, hits give low values 1.07 | S. cerevisiae deletion strains, locus YPR119W, strain clb2, hits give low values 0.972 | S. cerevisiae deletion strains, locus YPR141C, strain kar3, hits give low values 0.974

Source: PubChem BioAssay AID1159580 (chemical genetic matrix, 2015)
